# Experimental data reported in PubChem BioAssay (Tox21).
# Records with an inconclusive call do not appear. Values without a mark were called inactive. Active and inactive are the calls of the source. The call rests on the fitted dose curve; in most records, active means well fitted curve in the direction sought with a large enough effect in the signal ratio in the repeat runs (not every such curve was filed as active); inconclusive means weak or mixed curves, or a change in a side signal; inactive means no such curve, though single readings can be large or run the other way; the % refers to the signal ratio.
# Test: qHTS assay to identify small molecule agonists of the NFkB signaling pathway (AID 1159509)
# Settings: NFkB-bla ME-180 cells, beta-lactamase FRET ratio, 5 h; series mostly up to 61 µM
# From the text: National Center for Advancing Translational Sciences [NCATS]
# NIH Chemical Genomics Center [NCGC]
# U.S. Environmental Protection Agency [EPA]
# National Institutes of Environmental Health Sciences [NIEHS]
# National Toxicology Program [NTP]
# U.S. Food and Drug Administration [FDA]
# Transcription factors and their stimulated target gene expression play pivotal roles across many cellular processes including responses to environmental stimuli. Proper regulation of associated pathways is critical to maintain cell health and function. Constitutive activation of transcription factor pathways has been implicated in tumors as it may block cellular functions such as apoptosis and lead to invasion and metastasis. One important transcription factor that stimulates gene expression in response to cytokines, UV radiation, and other stimuli is nuclear factor-kappa B (NFkB). To measure activation of the NFkB pathway, the CellSensor NFkB-bla ME-180 cell line (Life Technologies, Carlsbad, CA) that stably expresses beta-lactamase reporter gene under the regulation of a NF-kB response element was used. This assay allows measurement of the NFkB pathway activity induced by compounds in a ME-180 cell line. This system quantitates NF-kB activity using a FRET-based assay system where beta-lactamase expression disrupts FRET, allowing for fluorescent measurement of activity. This cell line has been used to screen the Tox21 10K compound library and to identify compounds that induce the NFkB pathway activity.
# Tox21 Assay Protocol Summary:
# NFkB-bla ME-180 cells were dispensed at 2,000 cells/6 uL of assay medium per well into black wall/clear-bottom 1536-well plates using a Multidrop Combi (ThermoFisher Scientific, Waltham, MA) dispenser. After the assay plates were incubated at 37 C and 5% CO2 for an overnight, 23 nL of compounds dissolved in DMSO, positive controls or DMSO only was transferred to the assay plate by a Pintool station (Kalypsys, San Diego, CA). The assay plates were incubated at 37 C and 5% CO2 for 5 hr. One uL of LiveBLAzer B/G FRET substrate (Life Technologies) was added using a Flying Reagent Dispenser (Aurora Discovery, San Diego, CA) and the plates were incubated at room temperature for 1.5 hr. Fluorescence intensity (405 nm excitation, 460 nm and 530 nm emissions) was measured using an Envision plate reader (PerkinElmer, Shelton, CT).
# On the % scale 0 is the no-effect control and ±100 the full control effect.
SMILES,outcome,activation
C=CCN1CC[C@]23c4c5ccc(O)c4O[C@H]2C(=O)CC[C@@]3(O)[C@H]1C5,inactive,–
ClC=C(Cl)Cl,inactive,–
Brc1ccc(Oc2ccccc2)cc1,inactive,–
CCC(COC(=O)c1cc(OC)c(OC)c(OC)c1)(c1ccccc1)N(C)C (stereo not given),inactive,–
O=C(CBr)Nc1ccc(Cl)cc1C(=O)c1ccccc1F,inactive,–
CCOP(=O)(OCC)SCCSCC,inactive,–
C=CC(=O)OCC(C)O (stereo not given),inactive,–
COP(=S)(Oc1cc(Cl)c(Br)cc1Cl)c1ccccc1 (stereo not given),inactive,–
CCOC(=O)C(Cl)C(C)=O (stereo not given),inactive,–
CC(Cl)Cl,inactive,–
C=C(C#N)CCC#N,inactive,–
CC(C)N(CCC(C(N)=O)(c1ccccc1)c1ccccn1)C(C)C (stereo not given),inactive,–
COC(=O)C(C)N(C(=O)Cc1ccccc1)c1c(C)cccc1C (stereo not given),inactive,–
CCOP(=S)(Oc1ccc([N+](=O)[O-])cc1)c1ccccc1 (stereo not given),inactive,–
CCC(C)(NC(=O)c1cc(Cl)c(C)c(Cl)c1)C(=O)CCl (stereo not given),inactive,–
CCN(C)N=O,inactive,–
CCOP(=S)(OCC)SCSCC,inactive,–
O=[N+]([O-])c1cc(C(F)(F)F)cc([N+](=O)[O-])c1Cl,inactive,–
IC(I)=C(I)I,inactive,–
CCOc1nc(F)cc2nc(S(=O)(=O)Nc3c(Cl)cccc3Cl)nn12,inactive,–

SMILES,outcome,activation
COCC(C)N(C(=O)CCl)c1c(C)csc1C (stereo not given),inactive,–
NS(=O)(=O)C(F)(F)C(F)(F)C(F)(F)C(F)(F)C(F)(F)C(F)(F)C(F)(F)C(F)(F)F,inactive,–
COC(=O)C(Cl)C(=O)OC,inactive,–
CCCCCCC#N,inactive,–
ClCc1cccc(Cl)c1,inactive,–
CC1CC(CC2CCC(N)C(C)C2)CCC1N (stereo not given),inactive,–
N#CCC#N,inactive,–
Cc1ccccc1CCl,inactive,–
COCCOCCO,inactive,–
Clc1ccc(C2(Cn3cncn3)CC(Br)CO2)c(Cl)c1 (stereo not given),inactive,–
Cc1ccc(-c2c(Cl)nc(C#N)n2S(=O)(=O)N(C)C)cc1,inactive,–
CCCCC(CC)COP(=O)(Oc1ccccc1)Oc1ccccc1 (stereo not given),inactive,–
CCCCNP(N)(N)=S,inactive,–
CCOP(=S)(OCC)SCn1nnc2ccccc2c1=O,inactive,–
CO/C=C(/C(=O)OC)c1ccccc1COc1cccc(C(F)(F)F)n1,inactive,–
BrCC(Br)C1CCC(Br)C(Br)C1 (stereo not given),inactive,–
CC(=O)C(C)(C)C,inactive,–
CC1Sc2c(C(=O)O)c(=O)c3cc(F)c(N4CCNCC4)cc3n21 (stereo not given),inactive,–
NCC(CC(=O)O)c1ccc(Cl)cc1 (stereo not given),–,0.398% [at 0.628 µM]
CC1(C)[C@H](C=C(Cl)Cl)[C@@H]1C(=O)O[C@@H](C#N)c1cccc(Oc2ccccc2)c1,inactive,–
